# According to PubChem BioAssay (NCI):
# The panel holds about 83,000 compounds, 20% with a hit somewhere; the sample as a whole holds those more often.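 Plates (96-well) were seeded with cells, treated with compound at one concentration, and incubated for 48 hours before percent growth was determined.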 A number with no mark means an inactive call. Activity calls are given as the source filed them. How the source made its calls: active means growth percent below 10; inactive means the rest.
# Tested on: HL-60(TB) leukemia
# Assay: NCI-60 one-dose screen, 48 h (100 = growth as untreated, 0 = no growth, -100 = all killed)
# Settings: 10 µM unless noted
row,SMILES,growth
1,CCN(CC)CCCNc1c2ccc(Cl)cc2nc2ccc(OC)cc12,-50.3% (active)
2,Cc1cc(C)c(C#N)c(Sc2nc(C)c([N+](=O)[O-])c(C)c2C#N)n1,66.2%
3,CCCCNc1cc(-c2cn[nH]c2-c2cc(C)cc(OC)c2)nc(-c2cccnc2)n1,105%
